The source of these data is PubChem BioAssay (NCATS).

Records with an inconclusive call do not appear. Active and inactive are the calls of the source. Unless noted, calls follow the shape of the dose curve; as a rule, active = well fitted curve in either direction with a large enough effect (not every such curve was filed as active); inconclusive = small, poorly fitted or top-dose-only effect, or another doubt; inactive = flat fitted curve, though single readings scatter. Bounds are passed on as bounds.

Experiment [1] deals with Lysosomal acid glucosylceramidase (Homo sapiens) (UniProt P04062). Nature of the experiment: Glucocerebrosidase-p2 (AID 348; in the data active = potency below about 10 µM; also: potency is read from the fitted curve at half-maximal effect). The settings on record: purified GBA, blue fluorogenic substrate, 40 min. The procedure, abridged:
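Normal human glucocerebrosidase (0.2 nM) with blue fluorogenic substrate (80 uM final) in citrate/phosphate pH 5.9 with 10mM sodium taurocholate, 0.01% tween-20; 40 min RT, NaOH/glycine stop; fluorescence Ex 365/Em 440; AC50 from a titration from 0.6 nM upwards.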

Experiment [2] in a line: AP1 Signaling Pathway (AID 357). Also: % is scaled to controls: 0 for no effect and ±100 for the full control effect. The settings on record: ME-180 AP-1-bla reporter, EGF-induced, beta-lactamase ratio, 5 h; at 7.69 µM (top of the series) unless noted. The procedure, abridged: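 Cells are seeded overnight, exposed to compound titrations and an EC50 level of EGF for 5 hours at 37 °C, then loaded with CCF4 dye for 2.5 hours. Beta-lactamase activity under the AP-1 element is read as a blue/green ratio.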

Experiment [3] can be described thus: NFAT Signaling Pathway (AID 444).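 Also: carbachol stimulus at about its EC50 of 1 µM final; % is scaled to controls: 0 for no effect and ±100 for the full control effect.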 As to conditions: Jurkat NFAT-bla M1, carbachol, beta-lactamase ratio, 5 h; at 7.69 µM (top of the series) unless noted. In outline: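 Read-out: CCF4 FRET ratio (460 nm/530 nm) after 1 h RT dye loading, used for %activity and AC50 from titration series. Cells: Jurkat NFAT-β-lactamase/M1 line, treated with compound plus 1 uM carbachol for 5 h, 37 °C.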

Experiment [4] can be described thus: Stat Signaling Pathway (AID 446).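 Also: ME-180 cervical cancer cells given 40 pM IL-6 alongside compound; SIE-controlled beta-lactamase reporter measured as 460/530 nm FRET emission ratio; % is scaled to controls: 0 for no effect and ±100 for the full control effect.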 The settings on record: ME-180 (cervical carcinoma) SIE beta-lactamase reporter, IL-6 stimulated, 5 h; at 7.69 µM (top of the series) unless noted. In outline:
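Emission at 460 and 530 nm (excitation 405 nm) reports SIE-controlled beta-lactamase in ME-180 cells. Cells received compound with 40 pM IL-6 for 5 hrs at 37 C; data scaled between 300 pM IL-6 and 125 nM JAK-inhibitor controls.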

Experiment [5] deals with Glucocorticoid receptor (Homo sapiens) (UniProt P04150). Nature of the experiment: GR-GFP Redistribution (AID 450;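 active = compounds whose dose series gives a full or clear partial fitted curve of increased nuclear translocation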; also: potency is read from the fitted curve at half-maximal effect). As to conditions: U2OS GR-GFP nuclear translocation, laser cytometry, 2 h.
Sequence of Glucocorticoid receptor (Homo sapiens) (P04150 whole entry, looked up, the tested form may be a part): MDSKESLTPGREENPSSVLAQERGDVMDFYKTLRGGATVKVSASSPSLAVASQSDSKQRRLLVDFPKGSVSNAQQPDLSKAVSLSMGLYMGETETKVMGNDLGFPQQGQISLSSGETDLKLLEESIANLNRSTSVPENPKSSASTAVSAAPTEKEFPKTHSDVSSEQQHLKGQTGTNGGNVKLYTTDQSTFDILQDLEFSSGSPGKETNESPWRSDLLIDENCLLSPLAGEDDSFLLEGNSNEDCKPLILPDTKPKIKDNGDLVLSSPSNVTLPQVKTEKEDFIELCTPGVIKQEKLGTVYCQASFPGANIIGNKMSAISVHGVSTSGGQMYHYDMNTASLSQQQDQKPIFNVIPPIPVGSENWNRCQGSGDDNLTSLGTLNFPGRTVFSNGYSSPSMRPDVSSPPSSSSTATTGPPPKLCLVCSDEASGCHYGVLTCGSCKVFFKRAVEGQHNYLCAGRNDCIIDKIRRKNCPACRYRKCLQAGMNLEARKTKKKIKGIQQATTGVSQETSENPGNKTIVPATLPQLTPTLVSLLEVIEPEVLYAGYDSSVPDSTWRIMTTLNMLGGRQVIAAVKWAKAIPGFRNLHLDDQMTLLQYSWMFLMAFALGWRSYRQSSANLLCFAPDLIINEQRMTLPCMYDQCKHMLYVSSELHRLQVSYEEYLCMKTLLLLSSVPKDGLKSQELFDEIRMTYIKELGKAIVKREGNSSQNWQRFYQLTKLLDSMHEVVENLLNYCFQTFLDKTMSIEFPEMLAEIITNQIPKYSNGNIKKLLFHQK
The target is the same in experiment [6]. As to the kind of experiment: GR-EFC Redistribution (AID 451; calls by dose curve; also: potency is read from the fitted curve at half-maximal effect). As to conditions: CHO-K1 GR-EFC translocation, beta-gal luminescence, 2 h. The procedure, abridged: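 Translocation of GR-ED fusion to nuclear EA restores b-gal, read by luminescence after 1 h room-temperature detection. Engineered CHO-K1 biosensor cells, 1,000/well, exposed 2 h at 37 C to titrations up to 46 uM final.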

Experiment [7] addresses Mitogen-activated protein kinase 10 (Mus musculus) (UniProt Q61831). As to the kind of experiment: JNK3 AlphaScreen Assay (AID 530).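 Also: kinase came from lysate of stimulated human HepG2 cells; signal reports phosphorylation of biotinylated GST-cJun 1-79 at Ser73 with 10 µM ATP; % is scaled to controls: 0 for no effect and ±100 for the full control effect.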 The settings on record: JNK3 lysate, c-Jun phosphorylation; series mostly up to 57.1 µM. The procedure, abridged:
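Kinase buffer: 20 mM Tris-HCl pH 7.6, 10 mM MgCl2, 1 mM DTT, 0.1 mM Na3VO4, 0.01% Tween-20; ATP 10 uM. Substrate biotin-GST-cJun(1-79), enzyme from activated HepG2 lysates. Detection by Ser73 phospho-antibody AlphaScreen.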
(In general: Bead proximity is the source of the signal in Alpha formats.)

The target in experiment [8] is 3',5'-cyclic-AMP phosphodiesterase 4B (Homo sapiens) (UniProt Q07343). Nature of the experiment: qHTS Assay for Inhibitors of PDE-IV (AID 607; active = well fitted activation curve with a large enough effect in the main read-out, with a control signal flat, not every such curve was filed as active; also: % of control where 0% means no effect). The settings on record: HEK293 ACTOne CNG channel cells, membrane potential fluorescence; series mostly up to 22.9 µM. In outline: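 The readout is membrane depolarisation from a cAMP-sensing CNG channel, detected with a potential dye at ex 535/em 590. Cells were HEK293-derived (endogenous PDE-IV) at 1000 cells/well, titrated up to 22.9 uM final.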
Sequence of 3',5'-cyclic-AMP phosphodiesterase 4B (Homo sapiens) (Q07343 whole entry, looked up): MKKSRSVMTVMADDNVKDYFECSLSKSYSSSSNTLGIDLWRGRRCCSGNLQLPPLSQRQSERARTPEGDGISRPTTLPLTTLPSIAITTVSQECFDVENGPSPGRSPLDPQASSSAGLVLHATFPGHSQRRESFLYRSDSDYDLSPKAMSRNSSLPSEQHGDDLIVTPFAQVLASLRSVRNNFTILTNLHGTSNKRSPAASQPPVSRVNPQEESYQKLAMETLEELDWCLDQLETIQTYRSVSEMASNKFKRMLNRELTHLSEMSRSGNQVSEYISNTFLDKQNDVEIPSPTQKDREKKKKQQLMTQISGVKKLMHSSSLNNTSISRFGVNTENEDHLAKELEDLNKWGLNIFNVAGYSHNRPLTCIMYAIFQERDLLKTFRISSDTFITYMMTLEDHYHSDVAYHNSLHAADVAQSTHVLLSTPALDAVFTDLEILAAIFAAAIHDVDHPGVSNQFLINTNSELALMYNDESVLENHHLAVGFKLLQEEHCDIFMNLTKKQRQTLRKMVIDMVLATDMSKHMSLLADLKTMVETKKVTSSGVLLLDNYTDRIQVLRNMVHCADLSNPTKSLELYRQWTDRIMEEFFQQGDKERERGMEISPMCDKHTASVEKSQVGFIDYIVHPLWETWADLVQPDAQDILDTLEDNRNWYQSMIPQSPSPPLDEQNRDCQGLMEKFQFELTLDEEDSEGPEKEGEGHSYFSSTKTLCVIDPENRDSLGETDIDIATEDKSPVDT
(In general: qHTS replaces the single test concentration by a dilution series.)

For experiment [9], the target named is Cytochrome P450 3A4 (Homo sapiens) (UniProt P08684). Nature of the experiment: qHTS Assay for Activators of Cytochrome P450 3A4 (AID 885; active = well fitted curve in the direction sought with a large enough effect; an effect the other way counts as inactive or inconclusive; also: nearly all actives have a fitted effect of over 65% in size). The settings on record: recombinant CYP3A4, Luciferin-PPXE luminescence, 60 min; series mostly up to 57.1 µM. The procedure, abridged: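 Activators are scored by enhanced luminescence from CYP3A4 conversion of luciferin-PPXE (25uM, equal to KM) to luciferin, after 60 min at RT with an NADPH-regenerating system.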
Sequence of Cytochrome P450 3A4 (Homo sapiens) (P08684 whole entry, looked up): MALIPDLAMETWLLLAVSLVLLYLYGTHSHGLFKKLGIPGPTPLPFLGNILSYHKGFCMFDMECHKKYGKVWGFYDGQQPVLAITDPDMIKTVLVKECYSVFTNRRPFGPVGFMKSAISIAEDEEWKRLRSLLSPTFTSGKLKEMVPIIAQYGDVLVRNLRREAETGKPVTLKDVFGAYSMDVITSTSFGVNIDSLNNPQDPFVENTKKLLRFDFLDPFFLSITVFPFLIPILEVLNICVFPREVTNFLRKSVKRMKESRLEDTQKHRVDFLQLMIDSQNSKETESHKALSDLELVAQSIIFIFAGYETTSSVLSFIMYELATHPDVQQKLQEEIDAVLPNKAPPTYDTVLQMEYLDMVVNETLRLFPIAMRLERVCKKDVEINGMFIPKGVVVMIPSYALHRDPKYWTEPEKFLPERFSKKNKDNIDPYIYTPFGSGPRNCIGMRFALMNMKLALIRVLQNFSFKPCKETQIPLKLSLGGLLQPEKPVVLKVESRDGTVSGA

For experiment [10], the target named is Dual specificity protein kinase CLK4 (Homo sapiens) (UniProt Q9HAZ1). As to the kind of experiment: qHTS Assay for Inhibitors of CDC-like Kinase 4 (ADP-FP Assay) (AID 1795; active = well fitted curve in the direction sought with a large enough effect; an effect the other way counts as inactive or inconclusive;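 also: recombinant human CLK4 phosphorylating RS repeat peptide at 1 µM ATP; % is scaled to controls: 0 for no effect and ±100 for the full control effect; nearly all actives have a fitted effect of over 60% in size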). As to conditions: Transcreener ADP fluorescence polarization; series mostly up to 50 µM. The procedure, abridged:
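Inhibition of ADP formation by 6.25 nM Clk4 is measured using 1 uM ATP and 100 uM RS repeat peptide over one hour. Produced ADP displaces a fluorescent tracer from antibody, lowering polarization.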

Experiment [11] has as its target Ubiquitin carboxyl-terminal hydrolase 1 (Homo sapiens) (UniProt O94782). Nature of the experiment: Inhibitors of USP1/UAF1: Pilot qHTS (AID 504865; active = well fitted curve in the direction sought with a large enough effect; an effect the other way counts as inactive or inconclusive;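 also: rhodamine fluorescence freed from ubiquitin-rhodamine substrate followed over time; top concentration of the series differs between compounds; % is scaled to controls: 0 for no effect and ±100 for the full control effect; nearly all actives have a fitted effect of over 35% in size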). As to conditions: purified USP1/UAF1, Ub-rhodamine cleavage fluorescence; series mostly up to 54.9 µM. In outline: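 Kinetic fluorescence assay: 1nM USP1/UAF1, 15 min compound preincubation, then 150nM Ub-Rho; 480/540 nm.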

Experiment [12] in a line: Primary qHTS for small molecule stabilizers of the endoplasmic reticulum resident proteome: Secreted ER Calcium Modulated Protein (SERCaMP) assay (AID 1508630; active = well fitted curve in the direction sought with a large enough effect; an effect the other way counts as inactive or inconclusive; also: % is scaled to controls: 0 for no effect and ±100 for the full control effect). As to conditions: SH-SY5Y GLuc-SERCaMP (Gaussia luciferase released on ER calcium loss) secretion, thapsigargin, luminescence; series mostly up to 38.4 µM. In outline: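 The SH-SY5Y reporter protocol was run at 3 concentrations up to 38.3 uM (primary) or 11 concentrations (follow-up): 16 h compound, 100 nM thapsigargin for 4 h, then extracellular luciferase luminescence.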

Experiment [13] has as its target Cytochrome P450 1A2 (Homo sapiens) (UniProt P05177). Nature of the experiment: p450-cyp1a2 (AID 410; calls by dose curve; also: potency is read from the fitted curve at half-maximal effect;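 as to activity change, negative = inhibition: -100% = full effect of reference inhibitor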). As to conditions: recombinant CYP1A2, luciferin-ME demethylation, luminescence; series mostly up to 57 µM. In outline: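 20nM CYP1A2, 100uM Luciferin-ME (=Km), 100mM KPO4; cpd 10 min RT; +NADPH regen, 60 min RT; stop/detect 20 min; luminescence. Normalized to furafylline 57 uM = full inhibition.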

The target in experiment [14] is Dual specificity protein kinase CLK4 (Homo sapiens) (UniProt Q9HAZ1). Nature of the experiment: qHTS Assay for Inhibitors of CDC-like Kinase 4 (Kinase-Glo Assay) (AID 1770; active = well fitted curve in the direction sought with a large enough effect; an effect the other way counts as inactive or inconclusive; also: potency is read from the fitted curve at half-maximal effect; nearly all actives have a fitted effect of over 65% in size). The settings on record: recombinant Clk4, Kinase-Glo ATP depletion luminescence; series mostly up to 66.7 µM. In outline:
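Inhibition was judged from remaining ATP, measured by Ultra-Glo luciferase bioluminescence after Clk4 (25 nM) had acted on RS peptide at 1 uM ATP for 4.5 hours, room temperature.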

Experiment [15] has the same target. As to the kind of experiment: qHTS Assay for Inhibitors of CDC-like Kinase 4 (ADP-Glo Assay) (AID 1771; active = well fitted curve in the direction sought with a large enough effect; an effect the other way counts as inactive or inconclusive; also: potency is read from the fitted curve at half-maximal effect; nearly all actives have a fitted effect of over 70% in size). The settings on record: recombinant CLK4, ADP-Glo luminescence; series mostly up to 80 µM. In outline:
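25 nM Clk4, 100 uM RS peptide, 1 uM ATP (final); 2 mM MgCl2, 0.5 mM EGTA, 2.5 mM DTT, 0.01% Triton X-100; 1 hr RT. ADP-Glo readout: ATP depletion 45 min, conversion/luciferase 30 min, luminescence.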

Experiment [16] in a line: qHTS Assay for Lipid Storage Modulators (AID 1519; calls by dose curve). The settings on record: Drosophila S3 cells, BODIPY lipid droplet/cell ratio, laser cytometry, cells loaded with oleic acid; for activity change, negative = inhibition: at 57.5 µM (top of the series). The procedure, abridged: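 Cells seeded at 5,000 per well were treated with compounds over a concentration series and loaded with oleic acid (400 uM, as added). Lipid droplet fluorescence (488 nm excitation, 500-530 nm channel) was read by laser-scanning cytometry and normalized to 20 uM Triacsin C.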

In experiment [17] the target is Cytochrome P450 2D6 (Homo sapiens) (UniProt P10635). Nature of the experiment: qHTS Assay for Inhibitors and Substrates of Cytochrome P450 2D6 (AID 891; active = well fitted curve in the direction sought with a large enough effect; an effect the other way counts as inactive or inconclusive; also: potency is read from the fitted curve at half-maximal effect; nearly all actives have a fitted effect of over 60% in size). The settings on record: recombinant CYP2D6, luciferin-ME EGE luminescence; series mostly up to 57.1 µM. The procedure, abridged: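 Luminescent read-out of luciferin formed by 5 nM human CYP2D6 demethylating 30 uM Luciferin-ME EGE (Km level) over 60 min at room temperature after NADPH regeneration addition. Data normalized to full inhibition by 1.43 uM quinidine.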
Sequence of Cytochrome P450 2D6 (Homo sapiens) (P10635 whole entry, looked up): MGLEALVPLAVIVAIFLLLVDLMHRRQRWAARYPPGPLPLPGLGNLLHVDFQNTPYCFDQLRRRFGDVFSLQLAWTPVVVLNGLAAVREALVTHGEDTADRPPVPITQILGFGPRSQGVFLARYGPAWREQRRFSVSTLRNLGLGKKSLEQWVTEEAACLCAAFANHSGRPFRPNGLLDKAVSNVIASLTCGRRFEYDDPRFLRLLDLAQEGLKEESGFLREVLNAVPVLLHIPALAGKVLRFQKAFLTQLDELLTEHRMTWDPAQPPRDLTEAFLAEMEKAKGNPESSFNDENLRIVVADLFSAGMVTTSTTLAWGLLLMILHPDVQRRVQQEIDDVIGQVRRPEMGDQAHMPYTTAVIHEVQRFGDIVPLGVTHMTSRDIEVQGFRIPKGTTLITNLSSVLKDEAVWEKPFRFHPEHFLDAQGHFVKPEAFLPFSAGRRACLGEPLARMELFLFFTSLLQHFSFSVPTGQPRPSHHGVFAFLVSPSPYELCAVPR

The mark [18] stands for this setting: measured here: cell count channel max response.
[19] abbreviates: measured here: lipid channel max response.

Sequence of Dual specificity protein kinase CLK4 (Homo sapiens) (Q9HAZ1 whole entry, looked up): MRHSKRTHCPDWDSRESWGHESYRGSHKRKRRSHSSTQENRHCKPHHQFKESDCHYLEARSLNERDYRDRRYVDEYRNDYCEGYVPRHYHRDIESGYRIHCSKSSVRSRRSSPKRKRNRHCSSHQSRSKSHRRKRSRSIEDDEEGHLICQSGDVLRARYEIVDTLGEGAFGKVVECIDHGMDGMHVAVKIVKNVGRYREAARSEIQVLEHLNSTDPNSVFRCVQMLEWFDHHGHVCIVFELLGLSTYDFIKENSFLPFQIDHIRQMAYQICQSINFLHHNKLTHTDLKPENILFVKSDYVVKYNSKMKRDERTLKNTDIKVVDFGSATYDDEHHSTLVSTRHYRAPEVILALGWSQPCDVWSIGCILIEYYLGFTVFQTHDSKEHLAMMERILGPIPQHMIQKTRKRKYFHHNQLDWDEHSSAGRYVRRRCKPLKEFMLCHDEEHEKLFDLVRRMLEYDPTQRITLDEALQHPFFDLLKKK
Sequence of Lysosomal acid glucosylceramidase (Homo sapiens) (P04062 whole entry, looked up): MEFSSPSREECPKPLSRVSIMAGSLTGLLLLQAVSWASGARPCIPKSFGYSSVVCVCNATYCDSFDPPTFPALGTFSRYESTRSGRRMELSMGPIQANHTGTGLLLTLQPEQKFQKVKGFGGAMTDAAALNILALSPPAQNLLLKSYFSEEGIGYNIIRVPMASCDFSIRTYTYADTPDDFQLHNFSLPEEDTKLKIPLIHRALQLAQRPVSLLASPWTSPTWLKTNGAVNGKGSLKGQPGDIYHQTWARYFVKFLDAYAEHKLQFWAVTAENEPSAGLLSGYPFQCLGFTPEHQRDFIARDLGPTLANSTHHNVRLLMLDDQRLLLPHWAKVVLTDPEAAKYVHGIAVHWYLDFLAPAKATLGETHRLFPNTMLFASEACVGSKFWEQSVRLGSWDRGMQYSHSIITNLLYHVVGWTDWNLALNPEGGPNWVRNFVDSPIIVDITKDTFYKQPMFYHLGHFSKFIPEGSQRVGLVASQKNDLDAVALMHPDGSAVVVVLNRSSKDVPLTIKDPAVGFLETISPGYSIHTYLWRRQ
Sequence of Ubiquitin carboxyl-terminal hydrolase 1 (Homo sapiens) (O94782 whole entry, looked up): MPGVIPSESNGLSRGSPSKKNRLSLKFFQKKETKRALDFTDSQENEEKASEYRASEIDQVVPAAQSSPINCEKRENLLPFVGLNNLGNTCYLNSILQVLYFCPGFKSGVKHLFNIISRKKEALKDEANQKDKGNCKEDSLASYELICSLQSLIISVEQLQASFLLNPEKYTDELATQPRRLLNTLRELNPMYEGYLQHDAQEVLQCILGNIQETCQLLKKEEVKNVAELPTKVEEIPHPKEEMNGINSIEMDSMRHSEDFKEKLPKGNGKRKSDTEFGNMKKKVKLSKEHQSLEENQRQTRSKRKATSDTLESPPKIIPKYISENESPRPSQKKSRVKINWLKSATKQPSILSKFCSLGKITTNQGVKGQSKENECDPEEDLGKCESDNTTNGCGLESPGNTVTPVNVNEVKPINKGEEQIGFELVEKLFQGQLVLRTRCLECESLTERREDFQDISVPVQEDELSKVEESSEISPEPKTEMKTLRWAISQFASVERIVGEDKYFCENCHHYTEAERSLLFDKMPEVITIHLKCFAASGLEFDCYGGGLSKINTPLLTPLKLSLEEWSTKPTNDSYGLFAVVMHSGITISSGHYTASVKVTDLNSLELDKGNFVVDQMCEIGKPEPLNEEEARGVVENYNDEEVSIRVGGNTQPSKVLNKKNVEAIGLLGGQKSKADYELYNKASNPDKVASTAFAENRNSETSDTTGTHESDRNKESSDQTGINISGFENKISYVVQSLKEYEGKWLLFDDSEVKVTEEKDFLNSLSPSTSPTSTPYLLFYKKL
Sequence of Cytochrome P450 1A2 (Homo sapiens) (P05177 whole entry, looked up): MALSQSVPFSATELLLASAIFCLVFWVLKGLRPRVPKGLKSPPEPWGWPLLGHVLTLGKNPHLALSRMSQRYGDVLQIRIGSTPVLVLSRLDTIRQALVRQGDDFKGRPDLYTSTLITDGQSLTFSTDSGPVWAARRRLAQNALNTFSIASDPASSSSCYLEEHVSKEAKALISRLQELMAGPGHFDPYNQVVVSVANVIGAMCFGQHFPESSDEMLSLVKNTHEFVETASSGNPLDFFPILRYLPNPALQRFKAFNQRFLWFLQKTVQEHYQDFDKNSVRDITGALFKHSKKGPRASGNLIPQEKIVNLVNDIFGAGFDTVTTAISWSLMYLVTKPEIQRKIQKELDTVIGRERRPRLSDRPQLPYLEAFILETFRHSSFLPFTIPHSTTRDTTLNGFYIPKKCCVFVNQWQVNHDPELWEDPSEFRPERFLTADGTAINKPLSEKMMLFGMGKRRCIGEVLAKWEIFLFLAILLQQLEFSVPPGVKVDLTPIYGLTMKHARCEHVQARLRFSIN

With `CC(=O)NCCNc1ccnc(-c2ccccc2C(F)(F)F)n1`, the results for the Potency in experiment [1], in experiment [5] and in [6] were > 11.4 µM (inactive), > 46 µM (inactive) and > 46 µM (inactive), respectively. In addition, the activity change, negative = inhibition in experiment [2] was 0.161% (inactive); in experiment [3], -3.29% (inactive). In addition, the activity, negative = inhibition in experiment [4] was 11.9% (inactive). For the same molecule, the call in experiment [7] was inactive. Further, the Potency result in [8], in experiment [9], in experiment [10], in experiment [11] and in experiment [12] was “inactive” throughout.

Turning to `CC(C)CN1CC[C@@]2(CCCN(C(=O)c3cnccn3)C2)C1`, the Potency in [1] is > 11.4 µM (inactive); in experiment [6], > 46 µM (inactive). Moreover, the activity change, negative = inhibition was 6.22% (inactive) in [2] and 13.6% (inactive) in experiment [3]. Further, the Potency result in [13], in experiment [9] and in experiment [12] was “inactive” in each case. The activity, negative = inhibition in [4] was 4.96% (inactive). Further, in experiment [7], the outcome was inactive.

In the case of `CS(=O)(=O)Nc1cccc(-c2ccc3ncnc(NCCN4CCOCC4)c3c2)c1`, the Potency in experiment [1] is > 11.4 µM (inactive); in experiment [13], 25.1 µM (active); in [5] it was > 46 µM (inactive); in experiment [6], > 46 µM (inactive); in [14], 8.91 µM (active); in [15] it was 8.91 µM (active). Further, the activity change, negative = inhibition in [2] was -17.6% (inactive). Besides, in experiment [4], the activity, negative = inhibition was 2.22% (inactive). For the same molecule, in experiment [7], the molecule was classed as inactive. Also, the Potency entry in [8], in experiment [9], in experiment [11] and in experiment [12] was “inactive” each time.

Consider `O=C(Nc1ccccc1)N1CCC2(CC1)CCN(C(=O)c1ccncc1)CC2`, for which the Potency in experiment [1] is > 11.4 µM (inactive); in experiment [6], > 46 µM (inactive). The activity change, negative = inhibition in [2] is -8.86% (inactive); in experiment [3] it was -7.39% (inactive); in [16] it was 7.6% (inactive). For the same molecule, the activity, negative = inhibition in experiment [4] is 2.23% (inactive). Also, the outcome in [7] was inactive. The Potency entry in experiment [8] and in experiment [12] was “inactive” throughout. The max response in [16] (setting [18]) stood at 12.3%; in [16] (setting [19]), 27.7%.

As to `COc1ccccc1CN1CC[C@@]2(CCCN(S(C)(=O)=O)C2)C1`, the Potency in [1] was > 11.4 µM (inactive); in experiment [6], > 46 µM (inactive); in experiment [17], 316 nM (active). Besides, the figures for the activity change, negative = inhibition in experiment [2], in experiment [3] and in experiment [16] were 1.48% (inactive), -16.9% (inactive) and 4.56% (inactive), respectively. Besides, the activity, negative = inhibition in experiment [4] is 5.92% (inactive). Also, the molecule was called inactive in [7]. Moreover, the Potency result in experiment [8] and in experiment [12] was “inactive” in each case. Further, the max response in experiment [16] (setting [18]) came out at 7.77%; in experiment [16] (setting [19]), 13.7%.

For the molecule `COCCn1c(=O)c(C)nc2cnc(N3CCNCC3)nc21`, the results for the Potency in [1], in experiment [5] and in experiment [6] were > 11.4 µM (inactive), > 9.22 µM (inactive) and > 46 µM (inactive), respectively. Further, the activity change, negative = inhibition in experiment [2] is -21.3% (inactive); in [3] it was -18.9% (inactive); in experiment [16] it was 1.17% (inactive). Besides, in [4], the activity, negative = inhibition was -2.95% (inactive). Also, in experiment [7], the molecule was classed as inactive. Also, the Potency result in experiment [8] and in [12] was “inactive” in each case. Further, the max response in experiment [16] (setting [18]) amounted to 4.65%; in [16] (setting [19]) it was 6.84%.

Take `O=C(Nc1cccc(F)c1)N1CC[C@@]2(CCCN(C(=O)c3cccc(F)c3)C2)C1`: the Potency in experiment [1] was > 11.4 µM (inactive); in experiment [6] it was > 46 µM (inactive). In addition, the activity change, negative = inhibition in [2] is -6.61% (inactive); in experiment [3] it was 16.9% (inactive); in experiment [16], 6.49% (inactive). In experiment [4], the activity, negative = inhibition is -1.65% (inactive). The outcome in [7] was inactive. Moreover, the Potency result in experiment [8], in experiment [9] and in experiment [12] was “inactive” throughout. Also, the figures for the max response in experiment [16] (setting [18]) and in experiment [16] (setting [19]) were 12.4% and 22.3%, respectively.
